Test results taken from publication PMC4336329 (PLoS ONE, 2015).
The campaign covered roughly 310,000 compounds. About 2,200 (0.71%) showed an effect of 50% or more. Effects have a minus sign here. The sample holds strong results, similar compounds and a random draw of the others, so the mix is not that of the screen.

The compounds below were run against human ether-à-go-go-related gene (hERG) potassium channel (human, UniProt Q12809) (assay: primary screen, population patch clamp on CHO cells stably expressing hERG; higher = less effect of the substance).
Sequence of human ether-à-go-go-related gene (hERG) potassium channel (Q12809 whole entry, looked up): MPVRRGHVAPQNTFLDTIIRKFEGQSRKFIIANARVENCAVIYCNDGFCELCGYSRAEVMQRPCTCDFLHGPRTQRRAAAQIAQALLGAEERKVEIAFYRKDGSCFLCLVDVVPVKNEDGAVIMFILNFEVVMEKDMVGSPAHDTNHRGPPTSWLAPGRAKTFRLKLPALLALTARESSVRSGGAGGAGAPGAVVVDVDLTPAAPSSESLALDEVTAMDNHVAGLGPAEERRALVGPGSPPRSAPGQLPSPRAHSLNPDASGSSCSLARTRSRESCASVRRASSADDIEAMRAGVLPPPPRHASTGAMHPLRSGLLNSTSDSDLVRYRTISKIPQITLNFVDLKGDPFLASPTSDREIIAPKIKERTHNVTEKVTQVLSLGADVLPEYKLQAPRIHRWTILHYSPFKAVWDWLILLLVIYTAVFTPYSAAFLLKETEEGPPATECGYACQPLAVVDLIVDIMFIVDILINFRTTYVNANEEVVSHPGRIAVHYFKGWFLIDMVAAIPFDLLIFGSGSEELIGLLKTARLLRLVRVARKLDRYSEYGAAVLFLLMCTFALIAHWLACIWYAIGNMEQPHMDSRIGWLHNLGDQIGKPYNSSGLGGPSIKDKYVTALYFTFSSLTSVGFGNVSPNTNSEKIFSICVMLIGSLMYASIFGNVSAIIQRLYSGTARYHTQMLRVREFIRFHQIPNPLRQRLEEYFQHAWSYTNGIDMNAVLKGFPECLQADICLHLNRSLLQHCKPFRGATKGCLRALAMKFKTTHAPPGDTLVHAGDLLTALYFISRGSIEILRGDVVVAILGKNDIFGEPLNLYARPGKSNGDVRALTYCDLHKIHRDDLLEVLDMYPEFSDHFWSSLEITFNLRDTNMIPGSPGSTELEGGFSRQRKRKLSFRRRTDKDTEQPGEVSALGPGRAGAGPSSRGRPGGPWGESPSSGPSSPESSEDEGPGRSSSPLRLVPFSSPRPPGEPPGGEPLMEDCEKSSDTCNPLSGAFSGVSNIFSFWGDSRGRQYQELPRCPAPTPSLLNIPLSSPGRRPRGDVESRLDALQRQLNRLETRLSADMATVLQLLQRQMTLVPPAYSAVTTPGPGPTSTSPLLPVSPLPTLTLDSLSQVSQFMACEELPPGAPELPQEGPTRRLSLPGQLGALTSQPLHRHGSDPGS

Row | Compound | hERG current change (%, negative = inhibition) at 1uM [%]
1 | CNc1nc(SC)nc2ccccc12 | 16.4
2 | O=C1OCCC1Sc1nc2ccccc2c(=O)n1Cc1ccc(F)cc1 (stereo not drawn) | -37.5
3 | Cc1nc2ccccc2nc(C)c1=NOCc1ccc(Cl)cc1Cl | 0.014
4 | FC(F)(F)c1ccncc1-c1nnc(C2CCCCC2)o1 | 15.5
5 | Cc1cccn2c(=O)c3cc(C(=O)NCC4CCCO4)c(=N)n(CCc4ccccc4)c3nc12 (stereo not drawn) | -84.4
6 | Cc1ccc(C(=O)N/C(=C\c2cn(C)c3ccccc23)C(=O)NCCCn2ccnc2)cc1 | 13.5
7 | Cc1cc(C)c(C)c(C(=O)c2ccccc2C(=O)O)c1C | 6.64
8 | Cn1cnnc1SC(C(=O)Nc1ccc(F)cc1)c1ccccc1 (stereo not drawn) | 4.93
9 | COc1ccc(C2NC(=O)c3ccccc3O2)cc1OC (stereo not drawn) | 8.88
10 | CCOC(=O)C1(CCOc2ccccc2)CCN(Cc2ccc(COC)o2)CC1 | -41.9
11 | COc1cc(O)c(C(CCN2CCCCC2)c2ccc(N(C)C)cc2)c(OC)c1 (stereo not drawn) | 10.3
12 | Cc1oc(CN2CCOCC2)cc1C(=O)O | 7.66
13 | Cc1ccc(C(=O)N/C(=C\c2ccc(-c3ccc(Br)cc3)o2)C(=O)NC2CCS(=O)(=O)C2)cc1 (stereo not drawn) | 7.85
14 | CC(=O)N1CCN(C(=O)c2ccc(-c3cccc(C(F)(F)F)c3)o2)CC1 | -19.2
15 | CCOC(=O)N1CCN(Cc2cc(=O)oc3cc4c(cc23)CCC4)CC1 | -3.49
16 | C=CCNC(=O)c1c(Cl)cccc1Cl | 6.34
17 | Cn1cc(CNCc2ccc(-n3cccn3)cc2)c(-c2ccccc2F)n1 | -35.4
18 | CC(C)/C(=N/Nc1ccccc1[N+](=O)[O-])c1ccccc1 | 22.6
19 | CN1/C(=C\C=O)C(C)(C)c2ccccc21 | 3.65
20 | COc1cccc(-c2nc3n(n2)C(c2cccs2)C(C(=O)Nc2cccnc2)=C(C)N3)c1 (stereo not drawn) | -51.2
21 | Cc1ccc(C)c2c(SC(C)C(=O)NCc3ccco3)nc(-c3ccccc3)nc12 (stereo not drawn) | -71.2
22 | O=C(CCN1CCN(Cc2ccccc2)CC1)Nc1cccc(Cl)c1 | -45

Row | Compound | hERG current change (%, negative = inhibition) at 1uM [%]
23 | Cl.OC(COC(c1ccc(Cl)cc1)c1ccc(Cl)cc1)CN1CCc2ccccc2C1 (stereo not drawn) | -6.99
24 | Cc1ccc(CN2CCN(Cc3cnc(C)s3)CC2CCO)cc1 (stereo not drawn) | -0.701
25 | Cc1ccc(-n2ncc3c2CCCC3NC(=O)c2cnccn2)cc1C (stereo not drawn) | 10.3
26 | CC(C)C(=O)N1CCN(CCN=CC2=C(O)CC(c3ccco3)CC2=O)CC1 (stereo not drawn) | 14
27 | COc1ccc(S(=O)(=O)N2CCN(C/C=C/c3ccccc3)CC2)cc1F | 8.5
28 | CCN(CCNC(=O)CCCn1nc(C)n2c(cc3sccc32)c1=O)c1ccccc1 | -1.14
29 | O=C(Nc1cccc(Cl)c1)c1cncn1-c1ccc(F)cc1 | -52.8
30 | S=C(NCc1ccncc1)Nc1ccccc1 | 7.34
31 | Cc1ccc(S(=O)(=O)Nc2ccc3c(c2)nc(CCN2CCCCC2)n3C)cc1 | -29.7
32 | COc1ccc(OCCSc2nc(C)c(Cc3ccccc3)c(=O)[nH]2)cc1 | 7.38
33 | COc1cc(NC(=O)CSc2ncnc3scc(-c4ccccc4)c23)c(C(=O)O)cc1OC | 11.2
34 | O=C(/C=C/c1ccc(Cl)cc1)NCc1ccncc1 | 9.09
35 | COc1ccc(CCNC(=O)C(=O)Nc2ccc3c(c2)OCCO3)cc1OC | 14.4
36 | O=C(CN1CCN(c2cccc(Cl)c2)CC1)Nc1ccc([N+](=O)[O-])cc1C(=O)Nc1ccccc1F | 11.4
37 | CCOC(=O)c1c(CN(CC)CC)oc2cc(Br)c(O)cc12 | -59.5
38 | Cc1cccn2c(=O)c3cc(C(=O)NC4CCCC4)c(=N)n(C4CCCCC4)c3nc12 | -81.9
39 | CCCN1CCN(CC(=O)Nc2nc3ccccc3s2)CC1 | -17.9
40 | COCCNC(=O)c1ccccc1NC(=O)c1ccccc1N(C)S(=O)(=O)c1ccc(C)cc1 | 8.36
41 | CCOC(=O)c1[nH]c2ccc(F)cc2c1NC(=O)CN1CCc2cc(OC)c(OC)cc2C1 | 11.2
42 | CCCn1c(SCc2ccccn2)nc2c1c(=O)n(C)c(=O)n2C | 16.5
43 | C=CCOc1cccc(C(=O)N2CCC(CCC(=O)NC3CC3)CC2)c1 | 12.6
44 | Nc1nc(CN2CCN(c3ccccn3)CC2)nc(Nc2ccc(F)cc2)n1 | -49

Row | Compound | hERG current change (%, negative = inhibition) at 1uM [%]
45 | Cc1noc(C)c1COC(=O)c1cccc(S(=O)(=O)N2c3ccccc3CC2C)c1 (stereo not drawn) | 10.5
46 | O=C(Nc1ccc2c(c1)OCO2)c1cnccn1 | 8.63
47 | CCCCn1c(=N)n(CC(O)COc2cccc(C)c2)c2ccccc21.Cl (stereo not drawn) | -59.8
48 | CCc1cc2c(=O)n(Cc3ccco3)c(SCC(=O)N(C)C3CCS(=O)(=O)C3)nc2s1 (stereo not drawn) | -85.4
49 | Cl.OC(CN1C2=NCCCN2c2ccccc21)c1ccc(Cl)cc1 (stereo not drawn) | -76.2
50 | CCc1ccc2oc(C(=O)N3CCN(c4ccccc4OC)CC3)cc(=O)c2c1 | -57.4
51 | O=C(Nc1ccccc1N1CCOCC1)c1cccc([N+](=O)[O-])c1 | 2.37
52 | CCN(CC(=O)NCc1cccs1)C(=O)COc1cccc(C(F)(F)F)c1 | -7.5
53 | C[C@H](CCC(=O)O)[C@H]1CC[C@H]2[C@@H]3CC[C@@H]4C[C@H](O)CC[C@]4(C)[C@H]3CC[C@]12C | 15.8
54 | CCOc1ccc2nc(N3CCC(C(=O)N4CCN(C(=O)c5ccco5)CC4)CC3)sc2c1 | -89.3
55 | COc1cccc(CN(C)CC(=O)NCc2ccccc2Cl)c1OC | 10.6
56 | O=C(NCCOc1ccccc1)C1CCC(=O)N(CCc2ccc(Cl)cc2)C1 (stereo not drawn) | -45
57 | O=C1CCN(C(=O)Cc2ccccc2[N+](=O)[O-])CC1 | 14.3
58 | COc1ccc(CNC(=O)NCc2ccc(OC)c(OC)c2)cc1OC | 17.1
59 | CCN1CCN(CCNC(=O)C2CCCN(Cc3nc(-c4cccc(Cl)c4)oc3C)C2)CC1 (stereo not drawn) | 3.86
60 | O=C(NCc1ccccc1)C(=O)NCC1OCCN1C(=O)c1cccs1 (stereo not drawn) | -54.6
61 | CCN(CC)c1ccc(C2NC(=O)NC(C)=C2C(=O)Nc2ccccc2)cc1 (stereo not drawn) | 17.3
62 | Cl.O=[N+]([O-])c1ccccc1/C=N/NC1=NCCCCC1 | -0.325
63 | CC(=O)N=c1c(C#N)cc2c(=O)n3cccc(C)c3nc2n1CCCOC(C)C | -13.3
64 | CCOC(=O)CNC(=O)/C(=C\c1ccc(F)cc1)NC(=O)c1ccccc1 | -11.7
65 | COc1ccc(NS(=O)(=O)c2ccc(NS(C)(=O)=O)cc2)cc1 | 6.82
66 | CCC(=O)N1CCc2cc(S(=O)(=O)NC(C(=O)NCc3ccc(C)cc3)C(C)C)ccc21 (stereo not drawn) | 1.57

Row | Compound | hERG current change (%, negative = inhibition) at 1uM [%]
67 | CCc1nnc(NC(=O)c2cc(S(=O)(=O)N3CCCCC3)ccc2C)s1 | 1.93
68 | N#Cc1c2c(c(Nc3ccccc3)n3c1nc1ccccc13)CCC2 | 10.4
69 | O=C(Nc1ccc(N2CCN(C(=O)c3cccs3)CC2)cc1)c1ccc(Br)o1 | -52.7
70 | CCOc1ccc(CN2CCN(CCCn3cccn3)CC2CCO)cc1 (stereo not drawn) | -83
71 | COc1ccc(CC(=O)N2CCC(n3nccc3NC(=O)C3CC3)CC2)cc1 | 13.3
72 | CCOC(=O)CON1C(=O)C(C)(C)N(OCC(=O)OCC)C(=O)C1(C)C | 15.7
73 | Cn1c(Cn2nnc(-c3ccccc3)n2)nnc1SCc1ccccc1Cl | 5.26
74 | CCN(CC)S(=O)(=O)c1cccc(C(=O)Oc2cccc(NC(=O)c3cccs3)c2)c1 | 7.05
75 | COc1ccc(C(=O)NC2CCCc3ccccc32)cc1OC1CCN(C(C)=O)CC1 (stereo not drawn) | 3.31
76 | CC(Oc1ccc(Cl)cc1)C(=O)OCC(=O)Nc1ncc(Cl)cc1Cl (stereo not drawn) | 3.29
77 | COc1ccc(C(=O)C2CCCN(Cc3cnc(N4CCOCC4)s3)C2)cc1F (stereo not drawn) | -17.9
78 | CCc1ccc(-c2nc(CN3CCC(C(=O)NCc4ccccc4OC)CC3)c(C)o2)cc1 | -13.1
79 | CCOC(=O)c1cnc2ccc(OCC)cc2c1NCc1ccccc1 | -12.8
80 | Cc1ccc(-c2nnn(CC(=O)NCCC3=CCCCC3)n2)cc1 | 18.4
81 | Cc1ccc(C)c2[nH]c(=O)c(CN(CCN3CCCC3)C(=O)Nc3ccc(F)cc3)cc12 | -76.6
82 | Cc1ccc(NC(=O)Nc2cccn(Cc3c(F)cccc3Cl)c2=O)cc1 | 13.2
83 | COC(=O)C1CC(Cl)CN1c1ncc(C(F)(F)F)cc1Cl (stereo not drawn) | 15.5
84 | O=C(c1ccco1)N1CCN(c2ccc(Cl)cc2)CC1 | -5.03
85 | COc1ccc(-n2c(Cc3cccn3C)nnc2SCC(=O)Nc2cccc(NC(C)=O)c2)cc1 | 3.64
86 | CCCNC(=O)CS(=O)(=O)Cc1nc(-c2cccc(OC)c2)oc1C | -284
87 | CCNC(=O)Nc1nc2ccccc2s1 | 8.72
